About 79,000 compounds went through this panel and 15% of them were active in at least one assay; those are over-represented in the sample as a whole. Activity calls are given as the source filed them. No stated cut-off is given here; in the data, active means growth inhibition above about 70%; inactive means the rest.
Experiments:
[1] = NCI Yeast Anticancer Drug Screen. Data for the rad52 strain (AID 147);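 further: 0% = growth of vehicle-treated control cultures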; details: S. cerevisiae rad52 mutant growth inhibition, stronger effect = higher value
Outline: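 Inhibition of yeast growth, referenced to vehicle controls, was the measured output for a strain with defective DNA damage repair.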

[2] = NCI Yeast Anticancer Drug Screen. Data for the wt1 strain (AID 149);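 further: 0% = growth of vehicle-treated wt1 cultures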; details: S. cerevisiae wt1 strain (SPY 50644) growth inhibition, stronger effect = higher value
Outline: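 Using yeast strain wt1, compound-induced growth inhibition was determined against vehicle-treated cultures.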

[3] = NCI Yeast Anticancer Drug Screen. Data for the rad50EPP+ strain (AID 151);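 further: 0% = growth of vehicle-treated control cultures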; details: S. cerevisiae rad50 mutant strain, stronger effect = higher value
Outline: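 Genetically defined yeast (rad50EPP+, DNA damage repair alteration) is grown with compound, and inhibition of growth is expressed relative to vehicle-treated controls.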

[4] = NCI Yeast Anticancer Drug Screen. Data for the mgt1 strain (AID 153); details: S. cerevisiae mgt1 mutant growth inhibition, stronger effect = higher value
Outline: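 In the mgt1 strain, test compounds were added and growth inhibition was determined relative to vehicle-treated controls.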

[5] = NCI Yeast Anticancer Drug Screen. Data for the rad50 strain (AID 155);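 further: 0% = growth of vehicle-only cultures of the same strain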; details: S. cerevisiae rad50 strain growth inhibition, stronger effect = higher value
Outline: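 Relative growth inhibition (compound vs vehicle) was measured in yeast with a defined repair-gene alteration.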

[6] = NCI Yeast Anticancer Drug Screen. Data for the mec2-1 strain (AID 157); details: S. cerevisiae mec2-1 strain, stronger effect = higher value
Outline: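 Each compound was tested on mec2-1 yeast, a strain altered in DNA damage repair or cell cycle control. Growth inhibition is reported relative to vehicle.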

[7] = NCI Yeast Anticancer Drug Screen. Data for the rad14 strain (AID 159);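 further: 0% = growth of vehicle-treated control cultures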; details: S. cerevisiae rad14 strain growth inhibition, stronger effect = higher value
Outline: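 Screen for anticancer potential: a yeast strain altered in DNA damage repair is grown with compound, and reduced growth is quantified against vehicle controls.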

[8] = NCI Yeast Anticancer Drug Screen. Data for the sgs1 mgt1 strain (AID 161);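 further: 0% = growth of cultures given vehicle only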; details: S. cerevisiae sgs1 mgt1 strain, stronger effect = higher value
Outline: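 Genetically altered yeast, compound exposure, growth inhibition relative to vehicle.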

[9] = NCI Yeast Anticancer Drug Screen. Data for the CLN2oe strain (AID 163);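 further: 0% = growth of vehicle-only control cultures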; details: S. cerevisiae CLN2oe strain, stronger effect = higher value
Outline: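 First, the altered yeast strain was treated with each compound; second, its growth was measured; finally, inhibition was derived by comparison with vehicle controls.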

[10] = NCI Yeast Anticancer Drug Screen. Data for the cln2 rad14 strain (AID 165);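 further: 0% = growth equal to vehicle treated cultures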; details: S. cerevisiae cln2 rad14 strain, stronger effect = higher value
Outline: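 Test compounds were added to cln2 rad14 yeast cultures; inhibition of growth was then determined by comparison with vehicle treatment.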

[11] = NCI Yeast Anticancer Drug Screen. Data for the bub3 strain (AID 167); details: S. cerevisiae bub3 mutant strain, stronger effect = higher value
Outline: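 Screening used yeast with an engineered genetic alteration affecting cell cycle control. Compound-exposed cultures were compared with vehicle cultures, and reduced growth was taken as inhibition.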

[12] = NCI Yeast Anticancer Drug Screen. Data for the wt2 strain (AID 169);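 further: 0% = growth of vehicle-treated yeast cultures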; details: S. cerevisiae wt2 strain growth inhibition, stronger effect = higher value
Outline: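 The panel's yeast strains carry defined changes in DNA repair or cell cycle genes. Each strain is grown with compound, and growth loss is scored relative to vehicle.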

[13] = NCI Yeast Anticancer Drug Screen. Data for the mlh1 strain (AID 171);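 further: 0% = growth of vehicle-treated control cultures of the same strain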; details: S. cerevisiae mlh1 strain growth inhibition, stronger effect = higher value
Outline: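 Inhibition values reflect reduced yeast growth in the presence of compound, referenced to vehicle controls, using a strain chosen for its alteration in DNA repair or cell cycle control.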

[14] = NCI Yeast Anticancer Drug Screen. Data for the sgs1 strain (AID 173);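 further: 0% = growth of vehicle-only control cultures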; details: S. cerevisiae sgs1 mutant, stronger effect = higher value
Outline: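 Vehicle-treated cultures served as reference for growth inhibition of a yeast strain altered in DNA damage repair or cell cycle control after compound exposure.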

[15] = NCI Yeast Anticancer Drug Screen. Data for the mlh1 rad18 strain (AID 175); details: S. cerevisiae mlh1 rad18 strain growth inhibition, stronger effect = higher value
Outline: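 Inhibition values reflect reduced growth of mutant yeast versus vehicle-treated controls following compound exposure; the mutations affect DNA damage repair.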

[16] = NCI Yeast Anticancer Drug Screen. Data for the rad18 strain (AID 177); details: S. cerevisiae rad18 mutant growth inhibition, stronger effect = higher value
Outline: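 Steps: expose repair-mutant yeast to compound; measure growth; express as inhibition relative to vehicle control.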

[17] = at 5.0 µM (retest, dose inferred, filed as 0.5)
[18] = at 50.0 µM (retest, dose inferred, filed as 5.0)

Measured: growth inhibition

CC1=C[C@H]2O[C@@H]3C[C@H]4OC(=O)/C=C\C=C\C(C(C)O)OCC(O)C(C)CC(=O)OC[C@@]2(C[C@@H]1O)[C@]4(C)[C@@]31CO1 (stereo partly drawn)
active: [1]; at 11.0 µM 91% | [1]; at 33.0 µM 97% | [1]; at 100.0 µM 97% | [2]; at 11.0 µM 93% | [2]; at 33.0 µM 98% | [2]; at 100.0 µM 98% | [4]; at 11.0 µM 92% | [4]; at 33.0 µM 97% | [4]; at 100.0 µM 97% | [5]; at 11.0 µM 92% | [5]; at 33.0 µM 97% | [5]; [18] 98% | [5]; at 50.0 µM 91.1% | [5]; at 100.0 µM 97% | [6]; at 11.0 µM 88% | [6]; at 33.0 µM 97% | [6]; [18] 98% | [6]; at 50.0 µM 92.2% | [6]; at 100.0 µM 97% | [7]; at 11.0 µM 93% | [7]; at 33.0 µM 97% | [7]; at 100.0 µM 97% | [8]; at 50.0 µM 92.2% | [9]; at 11.0 µM 91% | [9]; at 33.0 µM 97% | [10]; at 50.0 µM 91.4% | [11]; at 11.0 µM 89% | [11]; at 33.0 µM 97% | [11]; at 50.0 µM 90.8% | [11]; at 100.0 µM 97% | [12]; at 11.0 µM 78% | [12]; at 33.0 µM 98% | [12]; at 100.0 µM 98% | [13]; at 11.0 µM 89% | [13]; at 33.0 µM 97% | [13]; at 100.0 µM 97% | [14]; at 11.0 µM 82% | [14]; at 33.0 µM 94% | [14]; at 100.0 µM 96% | [15]; [18] 98% | [15]; at 50.0 µM 89.7% | [16]; at 11.0 µM 91% | [16]; at 33.0 µM 96% | [16]; at 100.0 µM 96%
inactive: [1]; at 1.2 µM -21% | [1]; at 3.7 µM 2% | [2]; at 1.2 µM -13% | [2]; at 3.7 µM 24% | [3]; at 1.2 µM -29% | [3]; at 3.7 µM -43% | [3]; at 11.0 µM -31% | [3]; at 33.0 µM -46% | [3]; at 100.0 µM -55% | [4]; at 1.2 µM -54% | [4]; at 3.7 µM -7% | [5]; at 1.2 µM -23% | [5]; at 3.7 µM 17% | [5]; [17] 41% | [6]; at 1.2 µM -60% | [6]; at 3.7 µM -3% | [6]; [17] 40% | [7]; at 1.2 µM -14% | [7]; at 3.7 µM 25% | [8]; [17] 7% | [8]; [18] 12% | [9]; at 1.2 µM 13% | [9]; at 3.7 µM 24% | [9]; at 100.0 µM 18% | [10]; [17] 18% | [10]; [18] -18% | [11]; at 1.2 µM -46% | [11]; at 3.7 µM 4% | [11]; [17] 4% | [11]; [18] -8% | [12]; at 1.2 µM -12% | [12]; at 3.7 µM 8% | [13]; at 1.2 µM -73% | [13]; at 3.7 µM 3% | [14]; at 1.2 µM -42% | [14]; at 3.7 µM -17% | [15]; [17] 68% | [16]; at 1.2 µM -64% | [16]; at 3.7 µM -15%

CCOP(=O)(CC(C)P(=O)(OCC)OCC)OCC.C[CH2][Sn]([Cl])([Cl])[CH2]C (stereo not drawn)
active: [1]; at 33.0 µM 79% | [1]; at 100.0 µM 94% | [2]; at 33.0 µM 76% | [2]; at 100.0 µM 93% | [4]; at 100.0 µM 95% | [5]; at 33.0 µM 71% | [5]; at 50.0 µM 82.7% | [5]; at 100.0 µM 92% | [6]; at 50.0 µM 85.4% | [6]; at 100.0 µM 93% | [7]; at 100.0 µM 76% | [9]; at 33.0 µM 72% | [9]; at 100.0 µM 93% | [11]; at 50.0 µM 84.1% | [11]; at 100.0 µM 91%
inactive: [1]; at 1.2 µM -4% | [1]; at 3.7 µM -1% | [1]; at 11.0 µM 19% | [2]; at 1.2 µM 0% | [2]; at 3.7 µM 3% | [2]; at 11.0 µM 12% | [3]; at 1.2 µM -1% | [3]; at 3.7 µM 1% | [3]; at 11.0 µM 5% | [3]; at 33.0 µM 4% | [3]; at 100.0 µM 4% | [4]; at 1.2 µM -3% | [4]; at 3.7 µM -1% | [4]; at 11.0 µM 4% | [4]; at 33.0 µM 67% | [5]; at 1.2 µM -7% | [5]; at 3.7 µM -15% | [5]; [17] 16% | [5]; at 11.0 µM -2% | [5]; [18] 14% | [6]; at 1.2 µM 1% | [6]; at 3.7 µM 4% | [6]; [17] 1% | [6]; at 11.0 µM 14% | [6]; at 33.0 µM 69% | [6]; [18] 18% | [7]; at 1.2 µM -3% | [7]; at 3.7 µM 1% | [7]; at 11.0 µM 4% | [7]; at 33.0 µM 19% | [8]; [17] 11% | [8]; [18] 4% | [8]; at 50.0 µM 68.2% | [9]; at 1.2 µM -6% | [9]; at 3.7 µM -5% | [9]; at 11.0 µM 7% | [10]; [17] 6% | [10]; [18] 52% | [10]; at 50.0 µM 50.1% | [11]; at 1.2 µM -2% | [11]; at 3.7 µM 1% | [11]; [17] -9% | [11]; at 11.0 µM 5% | [11]; at 33.0 µM 55% | [11]; [18] 53%

From PubChem BioAssay (NCI)
